Experimental findings from paper PMC12136788 are described below.

Residue numbers refer to the chain shown, from its start. Whole data set: some 24,000 sequences, median “enrichment r” near 0.99, cut for the highest 2% near 3.7. What follows is part of a selection rich in the highest values, with near analogues and random picks from the rest.

B1: chr15:83907240:83907241:-_ENSMUSG00000018865_ENSMUST00000082365|mus_mus|motif|central (ssRNA)
RNA: GGGAGUUCUACAGUCCGACGAUCGCUGUGAAAGAUACUAAUUCUUGGUGCAGUCUGGCAUCUGUGGGGCCUCUUCCACACCGGCCAGUGCCUUCAGAUGCCACCCGCAGCCUCGGGCCAGCUUCCCUGCCGAAACAUUCCUUGCAACAGAGGAUUGAGCAUCA
B2: chr2:242276830:242276831:+_ENSG00000168385_ENST00000391971|hu_mus|FALSE|FALSE (ssRNA)
RNA: GGGAGUUCUACAGUCCGACGAUCUAAGGGCUUCAGUCCAUGUCCAAAAGGUGAAAUGAAGUAGAAGCAACAAUGUACCCUGUUAUCAAUGAUGUGACGCCUGUUCAGUCCACUCUCAUCAUGUAGGUAGCGUUCAAACUGCUCCAACAGAGGAUUGAGCAUCA
B3: chr17:45747064:45747065:+_ENSG00000108424_ENST00000290158|hu_hu|hu_hu_hu_mus_True|28_58 (ssRNA)
RNA: GGGAGUUCUACAGUCCGACGAUCGCCCACAGUCCACGCUGUUGUGUCUCGAACAACUACACUGGGGUCUUUCAUUAAUUCUAUUAGGGUGGGCAUAGCCUGUAUGACUAGUGGUUUCAGUUGAUUAGGCUCUGGUCCUUCCAACAACAGAGGAUUGAGCAUCA
B4: chr1:52246310:52246311:-_ENSMUSG00000026103_ENSMUST00000114513|mus_mus|motif|central (ssRNA)
RNA: GGGAGUUCUACAGUCCGACGAUCGCCCAUCUUGUCAAGAGGAGGAGACCAACACAUCAUGCCCAUGACGUUGGGGACAACGGAAAGAAUACCCCCAGCAACUCCAGAUUUUGCAGGAAGACCAACAUGGAACGCAAACUGCCCCAACAGAGGAUUGAGCAUCA
B5: chr7:7679991:7679992:-_ENSG00000106399_ENST00000396682|hu_hu|hu_hu_hu_mus_False|18_48 (ssRNA)
RNA: GGGAGUUCUACAGUCCGACGAUCUGGGAUGAAUCUUUUCCAGCUUCCCCACGAAGCACACGGGCCGGUCGAUAUACUGUGGUAACAUGCCGGCGUUGACGCGCGCUUUGGGGAGCUCCAUCAUGUCCUCCAUGAUUCUGCCGCCAACAGAGGAUUGAGCAUCA
B6: chr1:163117127:163117128:-_ENSG00000143248_ENST00000313961|hu_mus|hu_hu_hu_mus_False|38_78 (ssRNA)
RNA: GGGAGUUCUACAGUCCGACGAUCUGCUACAAAGGAUGUAACUCAACUCACAGGGCAUGAUUUCAUAGCCUGACCAGAUGACUACUUGAUUAGCUCCUGAUAAAACUCAGAGCGCACAAAGCGGGGCAGAGAAUCCUUCUCCAUCAACAGAGGAUUGAGCAUCA
B7: chr16:45382771:45382772:-_ENSMUSG00000022661_ENSMUST00000163230|mus_mus|mus_mus_mus_hu_True|8_108 (ssRNA)
RNA: GGGAGUUCUACAGUCCGACGAUCCUGAGUGUUAUUGUAAGACAAAUGGACAGGGAGGGCAUGCUUCUCAAAAAAUGUGAGCUAUUGUCUAAGACUAACAAUAUUUAUCUAGCUAUAAAAAUAAGUUUUAAAUGGACGUUAAGACAACAGAGGAUUGAGCAUCA
B8: chr16:45382771:45382772:-_ENSMUSG00000022661_ENSMUST00000163230|mus_mus|mus_mus_mus_hu_True|8_8 (ssRNA)
RNA: B7 RNA with A27G, G30C, U31A, A33G, G36A
B9: chr16:45382771:45382772:-_ENSMUSG00000022661_ENSMUST00000163230|mus_mus|mus_mus_mus_hu_True|8_48 (ssRNA)
RNA: B7 RNA with A27G, G30C, U31A, A33G, G36A, U87A
B10: chr16:45382771:45382772:-_ENSMUSG00000022661_ENSMUST00000163230|mus_mus|mus_mus_mus_hu_True|8_38 (ssRNA)
RNA: B7 RNA with A27G, G30C, U31A, A33G, G36A, U105G, A106C
B11: chr14:62207507:62207508:+_ENSG00000100644_ENST00000337138|hu_mus|FALSE|FALSE (ssRNA)
RNA: GGGAGUUCUACAGUCCGACGAUCUGACAACUGAUCAAAGGAACGUAACUGGAAAUCAUCAUCCAUUGGGAUAUAGGGAGCCAGCAUCUCCAAAUCUAAAUCAGUGUCCUGAGUUGAAAAUGGAUUCUUUGCCUCUGUGUCUUCCAACAGAGGAUUGAGCAUCA
B12: chr9:95013113:95013114:-_ENSG00000196305_ENST00000443024|hu_hu|hu_hu_hu_mus_False|28_58 (ssRNA)
RNA: GGGAGUUCUACAGUCCGACGAUCCUCAGUCAGAAAGGGCGUGUAAGGGGCCAUCAGUCUGCACAGAGAAAGCAGGACACUAAACAAUGUCUCCAGAGCCAUGACACAAUCCUCCAUCCCACUCUCACCCUUUAACCUCCUCCUCAACAGAGGAUUGAGCAUCA
B13: chr9:14812383:14812384:-_ENSMUSG00000031934_ENSMUST00000164273|mus_mus|FALSE|FALSE (ssRNA)
RNA: GGGAGUUCUACAGUCCGACGAUCAUAGCUCAAGUAGAUACAUGCCAACAGUAUAACCACAAAUGUCACCAGCCGGCAGCUAAUGUAUUUCAUGAUUAAAUGACUAGAGUUCUUUUUUGUCUUCAAGUACUGCUCCACGAUUGGCAACAGAGGAUUGAGCAUCA
B14: chr5:128448638:128448639:+_ENSG00000066583_ENST00000173527|hu_mus|hu_hu_hu_mus_False|48_58 (ssRNA)
RNA: GGGAGUUCUACAGUCCGACGAUCGGCACUCGCCUUAAUUAGGUUCUGAAUUUCCUUGAACUUCGGGUGGUCUUUGUCAGCUACCAGCUGAAGCAGAACAGCCUCACUAGUGGUCACGAUGAUCCCAGUGCGGGCAAGACGCUCCAACAGAGGAUUGAGCAUCA

The target of this test is T1, UNK ZnF1-3 (human, UniProt Q9C0B0 31-174).
T1 sequence: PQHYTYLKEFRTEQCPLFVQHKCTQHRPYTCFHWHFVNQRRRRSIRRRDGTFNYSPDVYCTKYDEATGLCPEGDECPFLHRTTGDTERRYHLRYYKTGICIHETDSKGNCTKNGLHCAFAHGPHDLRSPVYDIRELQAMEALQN
The test is described as follows: nsRBNS (natural sequence RNA bind-n-seq); RBNS binding buffer (assumed for nsRBNS): 25 mM Tris pH 7.5, 150 mM KCl, 3 mM MgCl2, 0.01% Triton X-100, 500 ug/ml BSA, 20 U/ml SUPERase-In, 4 C; UNK is unkempt and MSI1 is Musashi-1; names of the RNAs are library labels; protein concentration not given here; high values mean tight binding.
In turn, B1 came in with a binding signal of 0.646 enrichment R.

As to B2, the binding signal worked out at 0.794 enrichment R.

Take B3: the binding signal is 0.639 enrichment R.

Regarding B4, the binding signal was 1.07 enrichment R.

Consider B5, for which the binding signal was 0.554 enrichment R.

Regarding B6, the binding signal was 0.974 enrichment R.

On to B7, for which the binding signal was 3.42 enrichment R.

Turning to B8, the binding signal came to 3.98 enrichment R.

In turn, B9 displayed a binding signal of 5.59 enrichment R.

Take B10: the binding signal is 3.88 enrichment R.

Take B11: the binding signal worked out at 1.17 enrichment R.

B12: the binding signal amounted to 1.38 enrichment R.

With B13, the binding signal was found to be 0.953 enrichment R.

Take B14: the binding signal was determined as 0.822 enrichment R.
